Reference: PubChem BioAssay AID463213 (Sanford-Burnham Center for Chemical Genomics, 2010)
Out of some 7,400 compounds screened, about 4,100 (55%) were called active. So high a share suggests a set chosen from earlier hits. The list is a sample of the results. Values without a mark were called inactive.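 Rule for the calls: active = inhibition of yeast growth at or above a set limit in either of two repeat tests at 20 µM; inactive = the rest.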

Test: growth inhibitors of tim10-1 mutant yeast, confirmation, single concentration, luminescence, S. cerevisiae (AID 463213);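 note: tim10-1 mutant grown at permissive 25 °C to find synthetic lethal compounds; 0% = DMSO yeast wells and 100% = medium wells without yeast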
Conditions: S. cerevisiae tim10-1 ts strain growth, BacTiter-Glo, 24 h; at 20 µM; stronger effect = higher value

**Q.** With O=C(CC(O)(C(F)(F)F)C(F)(F)F)Nc1ccc(Cl)c(Cl)c1 as the compound, how does the inhibition read?
**A.** 88.2% (active)

**Q.** For Cc1onc(NC(=O)c2ccc([N+](=O)[O-])o2)c1Br, which inhibition is on record?
**A.** 45.9% (active)

**Q.** Which inhibition does the source give for CC(C)(CCl)C(=O)Nc1ccc(Sc2ccc(F)cc2)cc1 here?
**A.** 51.8% (active)

**Q.** For O=C(/C=C/c1cccs1)c1cc(Cl)ccc1OC(=O)N1CCOCC1, which inhibition is on record?
**A.** 48.5% (active)

**Q.** With CCn1nc(C)c(NC(=O)/C=C/c2ccc(OC)c(COc3ccc(Br)cc3)c2)c1C as the compound, how does the inhibition read?
**A.** 19.9%

**Q.** Which inhibition does the source give for O=C(Nc1ccccc1)c1nnsc1S(=O)(=O)c1ccc(Cl)cc1 here?
**A.** 85.3% (active)

**Q.** Which inhibition does the source give for O=C(Nc1nnc(-c2ccccc2)o1)c1cc(-c2cccs2)nc2ccccc12 here?
**A.** 13.9%

**Q.** Which inhibition does the source give for Cc1ccc2nc(N(CCN(C)C)C(=O)C3=COCCO3)sc2c1 here?
**A.** 35.6% (active)

**Q.** With O=C(Oc1ccc(-c2nc(-c3ccccn3)no2)cc1)c1ccccc1 as the compound, how does the inhibition read?
**A.** 30.3%

**Q.** For O=C1Nc2ccc(Br)cc2/C1=N/N=C/C1=C(N2CCOCC2)C(=C\c2ccccc2)/CC1, which inhibition is on record?
**A.** 59.5% (active)

**Q.** For COc1ccc(C)cc1Nc1nc(C)nc2c1oc1ccccc12, which inhibition is on record?
**A.** 25.5%

**Q.** For O=C(c1cccc(C(=O)N2CCN(c3ccc(F)cc3)CC2)c1)N1CCN(c2ccc(F)cc2)CC1, which inhibition is on record?
**A.** 27%

**Q.** For Cc1[nH][nH]c(=O)c1C(c1ccc(-c2ccc(Cl)cc2)o1)c1c(C)[nH][nH]c1=O, which inhibition is on record?
**A.** 29%

**Q.** Which inhibition does the source give for c1c2c(cc3sc(N4CCCCC4)nc13)OCCO2 here?
**A.** 27.8%

**Q.** Which inhibition does the source give for O=C(NCCc1ccc(F)cc1)c1ccc(S(=O)(=O)N2CCCCC2)cc1 here?
**A.** 43.5% (active)

**Q.** For CCN1/C(=C\c2ccc3ccccc3[n+]2CC)Sc2cc(C)ccc21, which inhibition is on record?
**A.** 59% (active)

**Q.** For Cc1cccc(NC(=S)Nc2ccc(Cl)c(Cl)c2)c1, which inhibition is on record?
**A.** 50.9% (active)

**Q.** Which inhibition does the source give for COc1cc(NS(=O)(=O)c2ccc3ccccc3c2)c2ncccc2c1 here?
**A.** 27.8%

**Q.** For COc1ccc(/C=C/C2=CC(C)(C)NC(=S)N2)c(OC)c1, which inhibition is on record?
**A.** 20.4%

**Q.** Which inhibition does the source give for O=C1c2ccccc2C(=O)c2c1cccc2N1CCN(Cc2ccccc2)CC1 here?
**A.** 32% (active)

**Q.** For Cc1ccc(Oc2cnn(-c3ccccc3)c(=O)c2Br)cc1, which inhibition is on record?
**A.** 41.2% (active)

**Q.** Which inhibition does the source give for CC(C)CC(=O)NC(=S)Nc1ccc(F)cc1F here?
**A.** 24.9%

**Q.** Which inhibition does the source give for CC(=O)/C(=N\Nc1ccc(Cl)cc1Cl)Sc1cccc2cccnc12 here?
**A.** 43% (active)

**Q.** With CCOC(=O)c1c(CN2CCOCC2)n(-c2ccccc2)c2ccc(O)cc12 as the compound, how does the inhibition read?
**A.** 22.6%

**Q.** With S=c1[nH]nc(CSCc2ccc(Cl)cc2Cl)n1-c1ccccc1 as the compound, how does the inhibition read?
**A.** 24.7%

**Q.** Which inhibition does the source give for Clc1ccccc1CSc1nnc(-c2ccco2)c(-c2ccco2)n1 here?
**A.** 27.3%

**Q.** For CCCCC(=O)Nc1nc(C)c(-c2csc(Nc3ccc(Cl)cc3)n2)s1, which inhibition is on record?
**A.** 31% (active)

**Q.** With COc1ccccc1C1SCCN1C(=O)c1ccc([N+](=O)[O-])cc1 (centres undefined) as the compound, how does the inhibition read?
**A.** 15.9%

**Q.** Which inhibition does the source give for COc1ccc(NC(C)=O)cc1NC(=O)CN1CCN(C2c3ccccc3-c3ccccc32)CC1 here?
**A.** 15.5%

**Q.** With CCOC(=O)C1Cn2c(nc3c(c2=O)C(C)(CC)Cc2ccccc2-3)S1 (centres undefined) as the compound, how does the inhibition read?
**A.** 10%

**Q.** For COc1ccc(/C=C(\C#N)C(=O)ONC2=NCCCCC2)cc1, which inhibition is on record?
**A.** 66.8% (active)

**Q.** For COc1ccc(/C(N)=N/OC(=O)Cc2ccccc2)cc1, which inhibition is on record?
**A.** 15.5%

**Q.** For Cc1nc(-c2ccc(Cl)cc2)sc1C(=O)CBr, which inhibition is on record?
**A.** 55.2% (active)

**Q.** With O=C(/C=C/c1ccc(Cl)cc1Cl)NCc1ccco1 as the compound, how does the inhibition read?
**A.** 34.4% (active)

**Q.** Which inhibition does the source give for Cc1nn(Cc2ccc(Cl)c(Cl)c2)c(C)c1NC(=O)c1cc(C2CC2)on1 here?
**A.** 51.2% (active)

**Q.** With Cc1ccc(S/C(=N\S(=O)(=O)c2ccc(Cl)cc2)c2ccccc2)cc1 as the compound, how does the inhibition read?
**A.** 35.6% (active)

**Q.** For O=C(Cc1ccc(Cl)c(Cl)c1)Nc1ccc(SC(F)F)cc1, which inhibition is on record?
**A.** 35.9% (active)

**Q.** Which inhibition does the source give for CCOC(=O)N1CCC(N2Cc3cccc(C(=O)Nc4c(C)cccc4CC)c3C2=O)CC1 here?
**A.** 16.6%

**Q.** For O=[N+]([O-])c1ccc(C=Nc2ccc(Cl)cc2Cl)s1, which inhibition is on record?
**A.** 69.8% (active)

**Q.** Which inhibition does the source give for O=C(Nc1ccc(Br)cn1)c1ccc([N+](=O)[O-])o1 here?
**A.** 59.5% (active)

**Q.** With N/C(=N\OC(=O)c1cc(-c2ccccc2)nc2ccccc12)c1ccncc1 as the compound, how does the inhibition read?
**A.** 70.7% (active)

**Q.** With COc1ccc(CS(=O)/C(Cl)=C(/Cl)C(=O)Nc2ccc(OC)nc2)cc1 (centres undefined) as the compound, how does the inhibition read?
**A.** 34.8% (active)

**Q.** For CCOC(=O)CSc1nc2c(c(=O)n(Cc3ccccc3Cl)c(=O)n2C)n1C, which inhibition is on record?
**A.** 31.1%

**Q.** With c1ccc(-c2cn3c(n2)CCc2ccc4cccnc4c2-3)cc1 as the compound, how does the inhibition read?
**A.** 30.3% (active)

**Q.** Which inhibition does the source give for COc1ccccc1C(=O)NC(=S)Nc1ccccc1N1CCCCC1 here?
**A.** 19.4%

**Q.** For Cc1ccccc1OCC(=O)Nc1ccc(N2CCN(C(=O)C(C)C)CC2)c(Cl)c1, which inhibition is on record?
**A.** 66.9% (active)

**Q.** Which inhibition does the source give for NS(=O)(=O)c1ccc(NC(=S)Nc2ccc(Br)c(Cl)c2)cc1 here?
**A.** 41.2% (active)

**Q.** Which inhibition does the source give for Nc1ccccc1SC(C[N+](=O)[O-])c1ccccc1 (centres undefined) here?
**A.** 47.1% (active)

**Q.** Which inhibition does the source give for Cc1nc(-c2ccccc2)cn2c1nc1ccccc12 here?
**A.** 36% (active)
